Assay results published in the supplement of paper PMC10849652.
Of roughly 7,900 targets only a part is listed; those with a hit were picked by preference. About 0.6% of all pairs of compound and target were hits. Values without a mark were called inactive.

Columns and labels:
Experiment in all cases: log2 fold change, soluble protein after heating vs DMSO (PISA); higher = thermal stabilisation; K562 cells, 10 uM, 30 min; active = over 0.2 and 3.5 SD of the protein, either way, in both replicates (recomputed)
[1] = compound: C#Cc1cccc(Nc2ncnc3cc(OCCOC)c(OCCOC)cc23)c1 [erlotinib]
In short: (§1)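 K562 cells at 2×10^6 cells/mL were treated with 10 μM compound for 30 min. Aliquots were heated for 3 min across 48°C-58°C, pooled, and extracted in PBS with 0.5% NP-40 at 4°C; soluble protein was the supernatant after 21,000xg for 90 min. Soluble protein was quantified by TMTpro 16plex LC-MS/MS with channel sums equalised, and reported as log2 fold change in thermal stability against DMSO controls, with values from duplicates.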

[2] = compound: C/C(=N\NC(=O)C1=CC(=CC=C1)S(=O)(=O)N2CCOCC2)/C3=C(C=CC(=C3)Cl)O
In short: as §1

[3] = compound: C1=CC(=C(C=C1Cl)C2=NC3=NC=CN=C3C(=N2)NC4=CC=NC=C4)F
In short: as §1

[4] = compound: C1=CC(=CC=C1C2=NC3=C(N2)C=C(C=C3)C(=O)N)OC4=CC=C(C=C4)Cl
In short: as §1

[5] = compound: C1=CC2=C(C=CC(=C2)/C=C\3/C(=O)NC(=NCC4=CC=CS4)S3)N=C1
In short: as §1

[6] = compound: C1=CC2=NC=CN=C2C=C1/C=C/3\C(=O)NC(=O)S3
In short: as §1

[7] = compound: C1=CC=C(C=C1)C2=NC(=C(N2)C3=CC=NC=C3)C4=CC(=C(C=C4)Cl)O
In short: as §1

[8] = compound: C1=CC=C2C(=C1)C3=NNC4=CC=CC(=C43)C2=O
In short: as §1

[9] = compound: C1CCN(C1)C(=O)NC2=CC=CC(=C2)NC3=NC=C(C(=N3)NCCC4=CN=CN4)Br
In short: as §1

[10] = compound: C1CN(CCC1(CC2=CC=C(C=C2)Cl)N)C3=NC=NC4=C3C=CN4
In short: as §1

Sequence of UniProt Q9UJ14 (Q9UJ14 whole entry, looked up): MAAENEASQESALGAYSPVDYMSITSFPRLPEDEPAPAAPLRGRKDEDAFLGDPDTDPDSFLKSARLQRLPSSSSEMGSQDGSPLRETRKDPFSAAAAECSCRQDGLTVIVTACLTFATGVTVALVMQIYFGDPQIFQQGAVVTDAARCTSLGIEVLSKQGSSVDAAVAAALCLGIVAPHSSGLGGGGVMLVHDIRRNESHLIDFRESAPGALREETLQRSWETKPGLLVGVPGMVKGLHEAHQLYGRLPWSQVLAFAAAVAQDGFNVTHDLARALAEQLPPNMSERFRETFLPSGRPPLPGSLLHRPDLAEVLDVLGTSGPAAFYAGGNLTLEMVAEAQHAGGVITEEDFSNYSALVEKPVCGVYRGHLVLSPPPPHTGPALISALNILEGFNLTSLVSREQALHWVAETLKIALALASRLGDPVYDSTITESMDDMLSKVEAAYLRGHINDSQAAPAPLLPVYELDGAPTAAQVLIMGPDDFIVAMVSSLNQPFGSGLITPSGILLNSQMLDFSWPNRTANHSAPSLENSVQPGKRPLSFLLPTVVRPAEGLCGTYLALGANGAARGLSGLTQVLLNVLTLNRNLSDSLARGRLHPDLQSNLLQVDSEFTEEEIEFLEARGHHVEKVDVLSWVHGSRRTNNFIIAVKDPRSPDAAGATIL
Sequence of UniProt Q86UX7 (Q86UX7 whole entry, looked up): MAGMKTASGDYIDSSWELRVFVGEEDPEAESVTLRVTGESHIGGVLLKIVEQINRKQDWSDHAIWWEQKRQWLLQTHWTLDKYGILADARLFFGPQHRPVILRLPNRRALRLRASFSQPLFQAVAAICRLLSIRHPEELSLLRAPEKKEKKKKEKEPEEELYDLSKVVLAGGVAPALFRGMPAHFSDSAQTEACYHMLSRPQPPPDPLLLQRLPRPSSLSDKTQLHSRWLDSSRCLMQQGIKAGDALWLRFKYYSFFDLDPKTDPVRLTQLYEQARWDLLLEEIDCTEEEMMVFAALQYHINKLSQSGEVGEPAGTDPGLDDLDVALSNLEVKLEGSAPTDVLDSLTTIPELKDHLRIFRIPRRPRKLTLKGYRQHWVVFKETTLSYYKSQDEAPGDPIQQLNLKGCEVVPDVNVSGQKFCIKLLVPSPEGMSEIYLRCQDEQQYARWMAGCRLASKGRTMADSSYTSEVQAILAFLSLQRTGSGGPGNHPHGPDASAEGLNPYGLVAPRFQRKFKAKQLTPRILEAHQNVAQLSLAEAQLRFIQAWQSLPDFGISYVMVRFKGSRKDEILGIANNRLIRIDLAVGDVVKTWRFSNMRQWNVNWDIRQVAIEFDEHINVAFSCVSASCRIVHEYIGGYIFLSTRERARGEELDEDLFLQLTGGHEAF
Sequence of UniProt P55084 (P55084 whole entry, looked up): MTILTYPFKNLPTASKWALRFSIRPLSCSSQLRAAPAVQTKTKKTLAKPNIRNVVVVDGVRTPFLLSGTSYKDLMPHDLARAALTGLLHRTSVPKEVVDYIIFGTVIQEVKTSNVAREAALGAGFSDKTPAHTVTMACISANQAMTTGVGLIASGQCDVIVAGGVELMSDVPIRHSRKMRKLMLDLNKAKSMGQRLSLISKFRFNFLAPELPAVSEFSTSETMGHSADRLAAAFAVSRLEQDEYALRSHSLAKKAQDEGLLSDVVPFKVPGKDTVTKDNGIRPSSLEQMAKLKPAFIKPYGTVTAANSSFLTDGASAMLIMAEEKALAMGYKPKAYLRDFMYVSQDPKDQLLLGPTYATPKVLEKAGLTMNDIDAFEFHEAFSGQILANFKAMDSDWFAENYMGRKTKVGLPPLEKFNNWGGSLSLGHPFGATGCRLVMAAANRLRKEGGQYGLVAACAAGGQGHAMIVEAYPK
Sequence of UniProt P52655 (P52655 whole entry, looked up): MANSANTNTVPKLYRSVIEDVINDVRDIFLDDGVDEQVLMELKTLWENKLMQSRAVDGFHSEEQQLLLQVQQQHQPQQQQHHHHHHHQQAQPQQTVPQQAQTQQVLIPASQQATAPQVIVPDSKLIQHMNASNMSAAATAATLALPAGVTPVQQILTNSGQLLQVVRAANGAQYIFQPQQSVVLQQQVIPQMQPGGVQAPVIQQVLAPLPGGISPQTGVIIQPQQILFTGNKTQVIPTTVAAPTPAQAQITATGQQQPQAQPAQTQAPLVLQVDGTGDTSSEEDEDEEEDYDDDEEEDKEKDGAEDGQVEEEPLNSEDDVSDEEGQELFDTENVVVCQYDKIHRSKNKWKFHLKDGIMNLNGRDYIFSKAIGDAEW
Sequence of UniProt P49840 (P49840 whole entry, looked up): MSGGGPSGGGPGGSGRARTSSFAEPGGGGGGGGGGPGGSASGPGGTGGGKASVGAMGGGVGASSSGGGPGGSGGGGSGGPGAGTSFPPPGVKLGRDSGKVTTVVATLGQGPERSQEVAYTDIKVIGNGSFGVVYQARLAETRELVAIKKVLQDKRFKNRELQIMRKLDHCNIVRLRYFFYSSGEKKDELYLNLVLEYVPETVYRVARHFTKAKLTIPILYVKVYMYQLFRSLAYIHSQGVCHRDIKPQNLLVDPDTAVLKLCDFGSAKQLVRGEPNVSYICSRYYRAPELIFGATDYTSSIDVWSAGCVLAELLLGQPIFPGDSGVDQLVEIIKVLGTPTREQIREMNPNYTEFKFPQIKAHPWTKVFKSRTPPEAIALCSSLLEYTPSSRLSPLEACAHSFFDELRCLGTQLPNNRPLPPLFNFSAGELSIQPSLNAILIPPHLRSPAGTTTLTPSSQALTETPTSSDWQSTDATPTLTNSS
Sequence of UniProt P49841 (P49841 whole entry, looked up): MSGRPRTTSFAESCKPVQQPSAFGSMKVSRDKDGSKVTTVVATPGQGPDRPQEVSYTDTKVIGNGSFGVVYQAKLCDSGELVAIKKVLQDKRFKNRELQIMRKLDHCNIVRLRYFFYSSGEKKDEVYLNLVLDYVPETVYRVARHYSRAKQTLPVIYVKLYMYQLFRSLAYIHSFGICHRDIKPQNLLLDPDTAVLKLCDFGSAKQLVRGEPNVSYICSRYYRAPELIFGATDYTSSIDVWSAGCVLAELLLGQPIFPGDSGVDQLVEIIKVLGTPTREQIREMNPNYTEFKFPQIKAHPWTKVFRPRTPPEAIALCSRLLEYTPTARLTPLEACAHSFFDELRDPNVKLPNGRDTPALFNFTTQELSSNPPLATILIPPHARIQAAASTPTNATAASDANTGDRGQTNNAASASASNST
Sequence of UniProt Q8IWJ2 (Q8IWJ2 whole entry, looked up): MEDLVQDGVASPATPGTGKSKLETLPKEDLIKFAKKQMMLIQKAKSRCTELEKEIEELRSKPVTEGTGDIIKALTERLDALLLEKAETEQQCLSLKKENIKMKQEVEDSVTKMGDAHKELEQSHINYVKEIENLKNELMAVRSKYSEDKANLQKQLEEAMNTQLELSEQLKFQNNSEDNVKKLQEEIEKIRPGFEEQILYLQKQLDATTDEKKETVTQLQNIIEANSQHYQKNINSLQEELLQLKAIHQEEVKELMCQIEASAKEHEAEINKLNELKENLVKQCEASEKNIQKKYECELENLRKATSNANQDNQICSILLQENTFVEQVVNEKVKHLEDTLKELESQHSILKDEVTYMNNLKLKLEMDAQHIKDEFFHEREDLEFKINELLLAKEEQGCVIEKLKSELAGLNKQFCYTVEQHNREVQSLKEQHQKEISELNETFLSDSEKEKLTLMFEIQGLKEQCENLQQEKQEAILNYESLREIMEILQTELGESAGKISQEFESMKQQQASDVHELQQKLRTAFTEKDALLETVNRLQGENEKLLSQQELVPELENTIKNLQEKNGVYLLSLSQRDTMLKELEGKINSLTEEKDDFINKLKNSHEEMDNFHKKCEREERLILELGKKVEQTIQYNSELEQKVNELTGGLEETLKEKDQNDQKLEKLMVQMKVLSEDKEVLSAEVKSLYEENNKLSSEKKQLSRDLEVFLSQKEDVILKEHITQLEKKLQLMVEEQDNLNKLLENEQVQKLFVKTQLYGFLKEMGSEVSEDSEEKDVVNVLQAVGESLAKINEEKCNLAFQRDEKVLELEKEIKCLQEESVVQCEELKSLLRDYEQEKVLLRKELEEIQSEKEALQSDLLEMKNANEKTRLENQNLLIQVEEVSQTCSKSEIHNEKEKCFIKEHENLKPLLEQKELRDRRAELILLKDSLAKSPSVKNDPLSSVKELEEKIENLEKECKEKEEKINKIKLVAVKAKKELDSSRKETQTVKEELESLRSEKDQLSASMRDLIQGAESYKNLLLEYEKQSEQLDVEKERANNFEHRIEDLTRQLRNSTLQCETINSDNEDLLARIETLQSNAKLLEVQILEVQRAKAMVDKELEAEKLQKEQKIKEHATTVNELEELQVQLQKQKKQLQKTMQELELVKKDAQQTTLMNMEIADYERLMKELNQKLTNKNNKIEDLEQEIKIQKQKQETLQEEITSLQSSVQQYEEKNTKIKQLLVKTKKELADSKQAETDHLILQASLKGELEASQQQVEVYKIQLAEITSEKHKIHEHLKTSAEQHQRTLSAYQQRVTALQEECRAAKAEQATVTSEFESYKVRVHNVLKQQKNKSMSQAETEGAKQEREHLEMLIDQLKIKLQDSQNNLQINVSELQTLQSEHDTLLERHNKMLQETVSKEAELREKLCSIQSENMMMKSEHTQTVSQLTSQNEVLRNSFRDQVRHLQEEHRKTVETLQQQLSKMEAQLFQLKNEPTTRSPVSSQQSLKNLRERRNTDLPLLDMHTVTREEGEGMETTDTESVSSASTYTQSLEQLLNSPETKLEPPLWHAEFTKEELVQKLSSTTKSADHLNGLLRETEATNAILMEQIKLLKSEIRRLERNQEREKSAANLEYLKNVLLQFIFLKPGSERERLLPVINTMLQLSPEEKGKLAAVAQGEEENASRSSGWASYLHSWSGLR
Sequence of UniProt Q13907 (Q13907 whole entry, looked up): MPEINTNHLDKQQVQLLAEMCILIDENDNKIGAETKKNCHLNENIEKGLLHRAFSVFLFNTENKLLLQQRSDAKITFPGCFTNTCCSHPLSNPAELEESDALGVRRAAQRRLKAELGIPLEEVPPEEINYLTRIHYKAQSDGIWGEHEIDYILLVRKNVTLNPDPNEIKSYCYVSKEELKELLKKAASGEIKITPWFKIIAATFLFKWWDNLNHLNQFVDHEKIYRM

| Target | log2 fold change [1] | log2 fold change [2] | log2 fold change [3] | log2 fold change [4] | log2 fold change [5] | log2 fold change [6] | log2 fold change [7] | log2 fold change [8] | log2 fold change [9] | log2 fold change [10] |
| --- | --- | --- | --- | --- | --- | --- | --- | --- | --- | --- |
| GTF3C4 (UniProt Q9UKN8) | -0.016 | 0.065 | 0.026 | 0.003 | 0.025 | -0.005 | 0.003 | -0.022 | -0.026 | 0.027 |
| HSPA8 (UniProt P11142) | -0.016 | -0.031 | 0.01 | -0.014 | 0 | 0 | -0.003 | -0.088 | 0.009 | 0.017 |
| FNTA (UniProt P49354) | 0.245 | -0.033 | 0.116 | -0.017 | 0.075 | -0.009 | 0.051 | -0.034 | 0.065 | 0.106 |
| GPD1 (UniProt P21695) | 0.55 | -0.084 | -0.075 | -0.305 | 0.129 | -0.149 | -0.003 | -0.047 | -0.043 | 0.032 |
| GNB2 (UniProt P62879) | 0.003 | 0.079 | -0.04 | 0.051 | -0.016 | 0.007 | -0.003 | 0.008 | -0.057 | -0.002 |
| FKBP4 (UniProt Q02790) | -0.04 | 0.07 | 0.055 | -0.042 | 0.017 | 0.007 | 0.036 | 0.047 | 0.016 | -0.033 |
| FDPS (UniProt P14324) | 0.18 | 0.174 | -0.022 | 0.067 | 0.3 | -0.026 | 0.06 | 0.186 | 0.006 | -0.309 |
| FDFT1 (UniProt P37268) | 0.126 | -0.026 | -0.01 | 0.037 | 0.209 | 0 | 0.011 | 0.144 | -0.039 | 0.059 |
| GCC2 (UniProt Q8IWJ2) | -0.062 | 0 | -0.155 | -0.017 | -0.076 | 0.034 | -0.032 | -0.021 | -0.054 | -0.154 |
| HADHB (UniProt P55084) | -0.057 | 0.112 | 0.035 | -0.184 | 0.063 | 0.024 | 0.04 | 0.259 | -0.206 | 0.158 |
| GLYR1 (UniProt Q49A26) | -0.053 | -0.211 | -0.289 | 0.05 | -0.352 | 0.1 | -0.021 | -0.034 | 0.119 | -0.03 |
| GNPAT (UniProt O15228) | 0.067 | 0.112 | 0.075 | -0.001 | 0.073 | 0.03 | 0.057 | 0.019 | -0.003 | 0.058 |
| GLS (UniProt O94925) | 0.003 | 0.105 | 0.174 | -0.107 | -0.043 | 0.14 | 0.034 | -0.023 | -0.091 | -0.03 |
| FIBP (UniProt O43427) | 0.023 | 0.088 | 0.011 | -0.002 | 0.107 | -0.023 | -0.032 | 0.011 | -0.144 | 0.125 |
| GTF2A1 (UniProt P52655) | -0.011 | -0.052 | 0.001 | -0.011 | -0.094 | 0.034 | -0.021 | -0.029 | -0.024 | 0.036 |
| GOLPH3 (UniProt Q9H4A6) | 0.008 | 0.073 | 0.104 | -0.014 | 0.011 | 0.008 | 0.051 | -0.007 | -0.101 | 0.043 |
| FERMT3 (UniProt Q86UX7) | 0.019 | 0.076 | 0.091 | -0.003 | 0.028 | 0.02 | 0.011 | 0.008 | -0.006 | 0.012 |
| HSPA8 (UniProt E9PK54) | -0.008 | 0 | -0.346 | 0.032 | 0 | 0.034 | -0.211 | -0.095 | -0.056 | -0.158 |
| H2AZ1 (UniProt P0C0S5) | -0.025 | -0.13 | -0.554 | -0.014 | -0.087 | 0.169 | -0.189 | 0.036 | 0.07 | 0.037 |
| GATA1 (UniProt P15976) | 0.05 | 0.024 | -0.021 | -0.015 | 0.032 | 0.028 | -0.021 | -0.083 | 0.031 | -0.004 |
| GEMIN6 (UniProt Q8WXD5) | -0.002 | 0.02 | -0.042 | 0.027 | -0.022 | 0.065 | 0.125 | -0.012 | -0.002 | -0.045 |
| HDAC7 isoform 5 (UniProt Q8WUI4) | 0.025 | 0.057 | -0.08 | 0.007 | -0.126 | -0.008 | -0.037 | -0.171 | -0.056 | 0.025 |
| HBQ1 (UniProt P09105) | -0.007 | -0.021 | 0.33 (active) | 0.03 | 0.059 | 0.011 | 0.051 | -0.021 | -0.093 | 0.026 |
| GUK1 isoform 2 (UniProt Q16774) | 0.009 | 0.289 | 0.092 | 0 | 0.004 | 0 | -0.02 | 0.021 | -0.03 | 0.066 |
| GSK3A (UniProt P49840) | -0.02 | 0.015 | 0.01 | 0.045 | -0.001 | -0.001 | 0.18 | 0.147 | 0.131 | 0.019 |
| GAGE12F (UniProt P0CL80) | -0.056 | -0.061 | 0.017 | -0.035 | 0.08 | 0.025 | -0.007 | 0.011 | -0.088 | 0.052 |
| GALK1 isoform 2 (UniProt P51570) | 0.002 | 0.082 | 0.158 | -0.023 | -0.08 | 0.016 | 0.07 | 0.055 | -0.094 | 0.076 |
| GSK3B isoform 2 (UniProt P49841) | -0.024 | -0.051 | 0.007 | 0.027 | 0.038 | -0.013 | 0.095 | 0.091 | 0.042 | 0.159 |
| GGT7 (UniProt Q9UJ14) | 0.012 | -0.006 | 0.084 | -0.027 | -0.001 | -0.004 | -0.018 | -0.01 | -0.035 | 0.062 |
| IDI1 isoform 2 (UniProt Q13907) | 0.004 | -0.313 (active) | 0.03 | -0.012 | -0.033 | -0.004 | -0.038 | 0.034 | -0.02 | 0.002 |
